# Test results: the supplement of paper PMC11018630
# Counter-ions that a name gives are not always drawn. ± gives the standard deviation of the averaged measurements. The full ranking holds about 1,100 compounds; the median of “day of extracellular matrix detachment from plate” is about 16, and the lowest 2% start at about 10. This excerpt belongs to a sample that is enriched for the lowest values.
# Tested on: RDEB dermal fibroblasts EB71
# Assay: day of extracellular matrix detachment from plate (days); higher = delayed detachment (less fibrotic matrix)
# Details: compound concentration: 10 uM
row,Compound,day of extracellular matrix detachment from plate
1,O=C(O[C@H]1C[N+]2(CCCOc3ccccc3)CCC1CC2)C(O)(c1cccs1)c1cccs1 [Aclidinium Bromide],16.7 ± 2.3
2,Cc1ccc(-c2nc3ccc(C)cn3c2CC(=O)N(C)C)cc1 [Zolpidem],17.7 ± 1.1
3,Cc1cccc(C(C)c2c[nH]cn2)c1C (stereo unspecified) [Medetomidine HCl],17 ± 5.2
4,C=CCN1CC[C@]23c4c5ccc(O)c4O[C@H]2C(=O)CC[C@@]3(O)[C@H]1C5 [Naloxone HCl],17.7 ± 3.5
5,O=C(O[C@H]1C[C@H]2CC[C@@H](C1)[N+]21CCCC1)C(O)(c1ccccc1)c1ccccc1 [Trospium chloride],12
6,Cc1cccc([C@H](C)c2c[nH]cn2)c1C [Dexmedetomidine HCl (Precedex)],10 ± 1.7
7,N[C@@H]1C[C@H]1c1ccccc1 [Tranylcypromine (2-PCPA) HCl],13
8,C=C1CC[C@@]2(O)[C@H]3Cc4ccc(O)c5c4[C@@]2(CCN3CC2CC2)[C@H]1O5 [Nalmefene HCl],13
9,Cc1cccc(Cc2c[nH]cn2)c1C [Detomidine HCl],14.7 ± 7.4
10,O=C1CC[C@@]2(O)[C@H]3Cc4ccc(O)c5c4[C@@]2(CCN3CC2CC2)[C@H]1O5 [Naltrexone HCl],10 ± 1.7
11,Cc1cccc([C@H](C)c2c[nH]cn2)c1C [Dexmedetomidine],18
